NS1 function inh: influenza NS1 inhibition; Potency, µM (titrated, usually from 46.1 µM), inactives show at the top dose activity, positive = more growth; 270,000 compounds, 0.4% hits; AID 2326; calls by dose curve; note: potency is the fitted concentration of half-maximal effect; actives are rising curves; nearly all actives have a fitted effect of over 50% in size
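Recovery from NS1-induced slow growth read by OD600 in budding yeast switched to galactose assay medium (pH 6.0, -URA) at 1:100 dilution. Compound 23 nl per well; the matching strain lacking NS1 serves as control.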
CHX counter: counter-screen for Shiga toxin inhibitors: cycloheximide protein synthesis inhibition | cell reporter, cycloheximide protein synthesis inhibition counterscreen | AID 2314 | 300,000 compounds, 12% hits | max response, %; in the data active = max response mostly above about 13%, no sharp cut-off; inactive = mostly below about 14%; note: read at 38.3 µM for the half of the compounds with a filed dose; 0% is about no effect
Shiga inhibitor: inhibitors of Shiga toxin in Vero cells. 290,000 compounds, 9.2% hits. AID 2315. Vero cells, Shiga toxin protein synthesis inhibition reporter. inhibition, % at 38.7 µM; in the data active = inhibition mostly above about 28%, no sharp cut-off; inactive = mostly below about 43%; note: 0% is about no effect
Pf growth 96h: P. falciparum growth inhibition at 96 hour, primary screen for plastid delayed-death inhibitors. P. falciparum luciferase reporter growth, 96 h. 320,000 compounds, 6.9% hits. Potency, µM (top dose mostly 28.7 µM), for the others: at the highest dose activity change, negative = inhibition, actives largely listed as inhibitors; note: potency is the fitted concentration of half-maximal effect; % is set by controls: 0 for no effect and ±100 for the full control effect
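Luminescence readout: decreased luciferase signal marks inhibited growth of reporter-expressing P. falciparum in infected red cells (2% hematocrit, 0.05% parasitemia final), exposed to compound two generations (96 h, 37 C, 5% CO2).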
Pf growth 48h: P. falciparum growth inhibition at 48 hours (one generation); P. falciparum luciferase growth in erythrocytes, 48 h; Potency, µM (series often up to 28.7 µM), without a hit: top-dose activity change, negative = inhibition, usual class: inhibitors; 310,000 compounds, 5.9% hits; note: potency is the fitted concentration of half-maximal effect; % is set by controls: 0 for no effect and ±100 for the full control effect
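Firefly luciferase activity from engineered P. falciparum reports growth; inhibitors lower the luminescent signal. Cultures contained 2% hematocrit erythrocytes at 0.1% final parasitemia.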
Sm TGR block: S. mansoni TGR enzyme inhibition; Q962Y6; purified TGR, DTNB reduction, TNB absorbance 405 nm; Potency, µM (series often up to 114 µM), without a hit: at the highest dose activity change, negative = inhibition, actives largely listed as inhibitors; 360,000 compounds, 3% hits; AID 485364; note: potency is the fitted concentration of half-maximal effect; % is set by controls: 0 for no effect and ±100 for the full control effect; nearly all actives have a fitted effect of over 60% in size
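First, TGR (20 nM dispensed) and NADPH were mixed with compound. Second, a 15 min room-temperature incubation followed. Third, further NADPH and then DTNB were added to start the reaction. Finally, TNB absorbance was monitored kinetically.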
Starred values were filed as active, the others as inactive; i = inactive; u = inconclusive; x = no result shown. In the library only some 21% were active in any assay of this set; here they are far more common. Unless noted, calls come from the whole dose curve; as a rule, active = well fitted curve in the direction sought with a large enough effect; inconclusive = small, poorly fitted or top-dose-only effect, or another doubt; inactive = no such curve, though single readings can be large; an effect the other way counts as inactive or inconclusive.

SMILES	NS1 function inh	CHX counter	Shiga inhibitor	Pf growth 96h	Pf growth 48h	Sm TGR block
O=S1(=O)N=C(Nc2ccc(O)cc2)c2ccccc21	x	-0.8	9.5	9.1%	6.6%	-7.6%
CCC1CCCCN1S(=O)(=O)c1ccc(N2CCCCS2(=O)=O)cc1 (configuration not stated)	x	x	x	x	x	-6.1%
C=CCn1c(SCC(=O)c2[nH]c(C)c(C(=O)OC)c2C)nc2scc(-c3ccc(OC)c(OC)c3)c2c1=O	17.8%	-2.3	-10.1	2.94µM*	u	0.8%
c1ccc(Oc2cccc(NC3=NCCC3)c2)cc1	-8.1%	-0.7	-27.1	u	-6.5%	0.0%
CCOc1ccc(NC(=O)c2ccc(F)c(S(=O)(=O)N(Cc3ccc(C(=O)OC)cc3)Cc3ccc(OC)c(OC)c3)c2)cc1	x	x	x	x	x	13.7%
CCOC(=O)c1[nH]c(C)c(CCC(=O)Nc2cccc(SC)c2)c1C	x	x	x	x	x	-1.1%
N#Cc1ccc2c(c1)NC(=O)C1CCCN21 (configuration not stated)	9.8%	-0.9	10.5	11.0%	u	20µM*
C=CCCC(=O)Nc1nc(C)c(-c2csc(Nc3ccccc3OC)n2)s1	1.2%	-2.1	-11.3	16.5µM*	9.28µM*	-0.6%
O[C@@H]1COC(Nc2ccc(N=Nc3ccccc3)cc2)C[C@@H]1O (some centres not stated)	-8.2%	61.9*	94.9*	103.4%	132.3%	1.2%
O=C(NNC(=O)C1CCCO1)c1ccc(F)cc1 (configuration not stated)	-3.2%	7.3	-7.0	41.6%	18.7%	0.2%
Cc1ccc(S(=O)(=O)N(C)C)cc1NC(=O)COC(=O)CSc1ccccc1	x	x	x	11.2%	3.2%	-7.6%
CCN(CC)S(=O)(=O)c1cccc(C(=O)N[C@H](C(=O)OCC(N)=O)C(C)C)c1	0.7%	-1.8	-13.2	x	-0.8%	-15.1%
COc1ccc(C)c2sc(NC(=O)C3CC3)nc12	-63.6%	8.3	6.9	28.9%	34.3%	-8.4%
Cc1ccc2c(=O)cc(C(=O)N(Cc3ccccc3Cl)C3CCS(=O)(=O)C3)oc2c1 (configuration not stated)	x	x	x	x	x	-2.3%
CNC(=S)N=Nc1c(O)[nH]c2ccccc12	-6.1%	6.4	17.0*	-4.3%	3.4%	-24.1%
CCOC(=O)C(C)CC(C)C(=O)N1CCOCCN(C(=O)C(C)CC(C)C(=O)OCC)CCOCC1 (configuration not stated)	-1.7%	1.4	25.7	82.1%	8.28µM*	13.5%
Cc1ccc2[nH]cc(C(=O)CN3CCOCC3)c2c1	14.9%	-3.8	-17.5	25.3%	35.5%	-0.8%
Cc1onc(-c2ccccc2)c1C(=O)N/N=C/c1cn(C)c2ccccc12	x	-4.9	-18.8	u	u	3.2%
Cn1cccc1C1Nc2ccccc2NC2=C1C(=O)CC(C)(C)C2 (configuration not stated)	-1.8%	31.4*	63.6	17.3%	19.6%	-16.5%
O=C(NCCc1c[nH]c2ccccc12)C(=O)c1c[nH]c2ccccc12	-8.0%	-6.3	-2.2	u	-6.8%	-9.3%
COc1ccc(/C=N/NC(=O)c2ccc(-c3ccccc3)cc2)cc1O	2.9%	0.3	9.1	-1.9%	7.1%	-0.7%
O=C(NC(=S)Nc1ccccc1O)c1ccc(-c2ccc(Cl)cc2)o1	-47.1%	-2.4	-3.8	0.0%	7.2%	-33.3%
C=CCn1c(NCc2ccccc2OC)nc2ccccc21	-8.5%	17.5*	32.1	u	60.9%	1.2%
COc1ccc(C(=O)/C=C/N(C)C)cc1OC	-69.4%	-3.8	2.1	24.9%	18.6%	4.9%
COc1cccc(-c2cc(N)nn2C(=O)Nc2ccc(Cl)cc2)c1	-72.1%	10.6	18.0	11.7µM*	u	0.6%
SMILES	NS1 function inh	CHX counter	Shiga inhibitor	Pf growth 96h	Pf growth 48h	Sm TGR block
CSc1nsc(SC)c1C(=O)Nc1ccc(C(C)(C)C)cc1	9.7%	9.8	53.2*	u	u	-8.9%
C1=C(c2ccccc2)CCNC1	4.6%	1.2	-10.5	21.5%	5.9%	1.0%
CCCC(=NC(C)CC)C1=C(O)CC(c2ccccc2)CC1=O (configuration not stated)	-61.6%	1.4	-5.0	u	2.94µM*	-3.2%
O=C(CNC(=O)c1cccc(Br)c1)N/N=C/c1ccc2c(c1)OCO2	-23.7%	24.3*	78.7*	28.4%	18.3%	1.5%
O=C(NCC(c1cccs1)N1CCOCC1)c1ccc(Cl)nc1 (configuration not stated)	x	x	x	18.6%	14.4%	1.4%
Cc1ccnc2nc(C(=O)Nc3ccc4c(c3)OCO4)nn12	-5.5%	27.1*	74.8*	-1.2%	x	-8.7%
O=C(O)C(Cc1ccccc1)N1C(=O)/C(=C/c2cccs2)SC1=S (configuration not stated)	1.0%	0.7	-1.9	10.4µM*	4.0%	x
CC1(C)CC(=O)c2c(nc3ccccc3c2N)C1	-5.6%	4.8	20.0	u	u	5.6%
COc1ccc(C(=O)/C=C/c2cn(CC(O)CN3CCc4ccccc43)c3ccccc23)cc1 (configuration not stated)	x	x	x	x	x	-10.5%
Cc1ccc(C(=O)NNC(=O)C2CC2)cc1Br	-6.2%	-0.5	-27.9	28.3%	13.9%	3.7%
CCN1CCN(S(=O)(=O)c2ccc(Cl)c(C(=O)Nc3cc(Cl)ccc3N3CCOCC3)c2)CC1	-6.1%	-1.7	-2.5	13.1µM*	u	-28.1%
CCOc1ccc(C(=O)Nc2ccc(-c3nc4ccccc4[nH]3)cc2)cc1[N+](=O)[O-]	24.5%	-2.6	-5.1	-18.1%	1.85µM*	-0.9%
COc1ccccc1-c1cc2nc(C)cc(C)n2n1	-4.3%	16.8	56.7*	60.0%	44.2%	26.5%
COc1ccc(NC(=O)CSc2c(C)nn(-c3nnc(C)c(=O)[nH]3)c2C)cc1	1.3%	-1.6	-9.5	11.7µM*	-12.7%	9.7%
Cc1ccc(-c2nn3c(C)nnc3c3ccccc23)cc1S(=O)(=O)NCc1ccco1	-40.7%	50.8*	37.1*	30.9%	u	u
Cc1cc(/C=C2\C(=O)NC(=O)N(c3cccc(Br)c3)C2=O)c(C)n1C	15.3%	1.3	13.0	-3.7%	-8.1%	-20.5%
O=C(Nc1ccc(C(=O)c2ccccc2)cc1)c1ccccc1	-40.7%	55.9*	147.7*	u	42.9%	10.9%
COc1cc(OC)c(OC)cc1/C=N/n1c(COc2ccccc2)n[nH]c1=S	6.7%	-3.2	2.8	-1.7%	2.0%	4.8%
O=C(NC(=S)Nc1ccccc1N1CCCC1)c1cccs1	9.3%	50.9*	54.6*	u	u	8.4%
CCOc1ccc(NC(=O)C2CCC(CNc3c(N4CCC(C)CC4)c(=O)c3=O)CC2)cc1 (configuration not stated)	2.7%	-3.2	-7.7	2.33µM*	4.15µM*	-1.0%

Assay outcomes: PubChem BioAssay, National Center for Advancing Translational Sciences (NCATS)
